This is part of a sample that, as a whole, favours compounds with a hit. Of some 83,000 tested, about 20% had one in any assay.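 Cells were grown in 96-well plates and exposed to the test compound at a single concentration for 48 hours; results are reported as percent growth, with values below 10 considered active.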 Unmarked numbers belong to inactive results. The source made the active and inactive calls.
How the values were obtained:
Test in all cases: NCI-60 one-dose screen, 48 h (100 = growth as untreated, 0 = no growth, -100 = all killed)
Details in all cases: 10 µM unless noted
[1] = system: NCI-H226 lung
[2] = system: NCI-H322M lung
[3] = system: HOP-62 NSCLC
[4] = system: NCI-H460 lung
[5] = system: HOP-92 NSCLC
[6] = system: A549/ATCC NSCLC
[7] = system: 786-0 renal
[8] = system: COLO 205 colon
[9] = system: NCI-H522 lung

| Compound | growth [1] [%] | growth [2] [%] | growth [3] [%] | growth [4] [%] | growth [5] | growth [6] [%] | growth [7] [%] | growth [8] | growth [9] |
| --- | --- | --- | --- | --- | --- | --- | --- | --- | --- |
| C[C@@H]1C[C@H]2C(=O)O[C@@H](C)[C@H](NC(=O)[C@H](Cc3cc(F)cc(F)c3)NC(=O)Nc3ccc(Cl)cc3F)C(=O)N3C[C@H](O)C[C@H]3C(=O)N3CCN(C)C[C@H]3C(=O)N[C@@H](C)C(=O)N2C1 | 52.6 | 72.8 | 47.8 | 36 | 37.8% | 53.6 | 74.1 | 12% | – |
| Nc1nnc(CSc2nnc3n(Cc4ccccc4)c(=O)c4c5c(sc4n23)CCCC5)s1 | – | 111 | 99.2 | 15.4 | 70.6% | 95.1 | 93.3 | 77.4% | 66.8% |
| O=C(Nc1cccc(F)c1)c1cc(=O)[nH]c2cc(Br)ccc12 | 54.7 | 53.8 | 50.9 | 21.9 | 47.4% | 40.3 | 69.7 | 20.4% | 23.9% |
| COc1ccc2c(c1)C(C)Cc1c(Cl)nc(C)nc1N2C (configuration not stated) | 38.6 | 58.8 | 29.4 | 12.3 | 41.7% | 21.8 | 38.2 | -20.9% (active) | -17% (active) |
| Cc1cnc(N)nc1OCC(C)(C)CNC(=O)c1cccc(-c2ccc(S(=O)(=O)Nc3ccc4c(c3)N(C(=O)C3CC3)CCC4)cc2)c1 | 59.3 | 84.2 | 59.7 | 53.9 | 53.5% | 49.9 | 90.6 | 55.5% | 65.4% |
| CCc1ccc(C2=C/C(=C/c3ccccc3)C(=O)N2CCc2ccc(S(N)(=O)=O)cc2)cc1 | 99.2 | 94.5 | 96.9 | 100 | 99.2% | 108 | 98.6 | 120% | 100% |
| CSc1nc(N)c(N=Nc2ccc(S(=O)(=O)Nc3nnc(C)s3)cc2)c(=O)[nH]1 | 100 | 109 | 104 | 106 | 108% | 115 | 114 | 96.3% | 103% |
| O=C(CSc1nc2ccc([N+](=O)[O-])cc2[nH]1)Nc1ccc(F)c(Cl)c1 | – | 37.1 | 35 | 11.1 | -36.9% (active) | 23.4 | 21.9 | 24.7% | -3.92% (active) |
| C=CCCCCCCCCC(=O)OC(C)C | 102 | 94 | 97.5 | 100 | 82.3% | 99.2 | 104 | 105% | – |

Reference: PubChem BioAssay (NCI)
